Measured values: PubChem BioAssay (NCATS)
Records with an inconclusive call do not appear. Entries that show only a call come without a potency. Active and inactive are the calls of the source. Calls follow the shape of the dose curve; as a rule, active = well fitted inhibition curve with a large enough effect; inconclusive = small, poorly fitted or top-dose-only effect; inactive = no such curve, though single readings can be large or run the other way.

molecular target: Tumor susceptibility gene 101 protein (Homo sapiens) (UniProt Q99816); test: qHTS Assay for Iinhibitors of HIV-1 Budding by Blocking the Interaction of PTAP/TSG101: Hit Validation (AID 651600); conditions: PTAP peptide/TSG101 UEV interaction, biochemical assay; series mostly up to 57.5 µM; also: nearly all actives have a fitted effect of over 70% in size
Sequence (Q99816 whole entry, looked up, the tested form may be a part): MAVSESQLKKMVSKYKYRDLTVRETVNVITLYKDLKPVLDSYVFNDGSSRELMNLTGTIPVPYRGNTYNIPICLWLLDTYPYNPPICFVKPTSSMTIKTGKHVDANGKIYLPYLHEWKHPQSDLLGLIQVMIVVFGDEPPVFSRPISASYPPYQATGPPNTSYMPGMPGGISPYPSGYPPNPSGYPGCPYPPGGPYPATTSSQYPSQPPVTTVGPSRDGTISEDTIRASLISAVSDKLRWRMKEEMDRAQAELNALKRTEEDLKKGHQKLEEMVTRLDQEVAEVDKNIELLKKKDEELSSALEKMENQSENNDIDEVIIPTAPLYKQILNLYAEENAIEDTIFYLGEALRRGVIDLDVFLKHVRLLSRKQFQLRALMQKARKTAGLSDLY
In short: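 FITC-PTAP peptide (50 nM final) binding to Tsg101 binding domain (10 uM final) was measured by polarization after 20 min at r.t. with compounds, in 10 mM HEPES pH 7.5 buffer with 0.15 M NaCl and 0.01% Tween 20.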
Potency is read from the fitted curve at half-maximal effect.

| Compound | Potency |
| --- | --- |
| CCN(CC)c1ccc2cc(-c3nc(-c4ccc(OC)cc4)cs3)c(=O)oc2c1 | inactive |
| Cc1ccc(C2C=C(c3ccc(Cl)cc3)Nc3nc(NS(=O)(=O)c4ccccc4)nn32)cc1 (stereo unspecified) | inactive |
| N#Cc1c(SCC(=O)Nc2nc3ccc(Br)cc3s2)sc2c(O)cc(=O)[nH]c12 | inactive |
| COc1cc(OC)c(N(C)C(=O)c2sc3nc4n(c(=O)c3c2C)CCCC4)cc1Cl | inactive |
| CN1CCc2c(sc(NC(=O)CSc3ccc(F)cc3)c2-c2nc3ccccc3s2)C1 | inactive |
| CC1C2C(c3ccccc3)N(C)C(=O)N(C)C2N(C)C(=O)N1C (stereo unspecified) | inactive |
| Cn1cc(/C=C2\SC(=S)N(NC(=O)c3ccccc3)C2=O)c2ccccc21 | inactive |
| CCOc1ccc(NC(=O)c2ccc3c(c2)CCN3S(C)(=O)=O)cc1 | inactive |
| COc1ccc2c(C=Nc3c(C)n(C)n(-c4ccccc4)c3=O)c(O)n(Cc3ccco3)c(=O)c2c1 | 29.1 µM (active) |
| O=C(CN1C(=O)NC(Cc2c[nH]c3ccccc23)C1=O)Nc1ccccc1C(F)(F)F (stereo unspecified) | inactive |
| COc1ccc(N(C(=O)c2snc(C(N)=O)c2N)C(C(=O)NC2CCCC2)c2ccc3ncccc3c2)cc1 (stereo unspecified) | inactive |
| Nc1nnnn1/N=C/c1cc(Cl)cc(Cl)c1O | 18.3 µM (active) |
| CCCCNc1c2c3c(cccc3n(C)c1=O)C(=O)c1ccccc1-2 | 5.8 µM (active) |
| CSc1nc(-c2cccs2)c(C#N)c(=O)[nH]1 | inactive |
| CCN(CC)c1ccc(/C=C(/C#N)c2nc3ccc(C)cc3[nH]2)c(OC(C)C)c1 | inactive |
| CCN(CC)c1ccc2cc(NC(=O)CCC(=O)O)c(=O)oc2c1 | 18.3 µM (active) |
